Compounds with a hit are over-represented: about 4.6% of the library has one in this group of screens.
Lassa entry inh: blocks Lassa virus binding to or entry into cells; actives 1.2% (n = 300,000); AID 540256; Potency, µM (highest dose often 37.9 µM), for inactives: at the top dose activity change, negative = inhibition, hits mostly inhibitors; Lassa virus pseudotype entry inhibition, cell reporter; calls by dose curve; tested in HEK293 cells; also: nearly all actives have a fitted effect of over 50% in size
Marburg entry inh: inhibitors of Marburg virus binding or cell entry; Potency, µM (series often up to 37.8 µM), for the others: at the highest dose activity change, negative = inhibition, usual class: inhibitors; AID 540276; actives 1.8% (n = 300,000); Marburg virus pseudotyped entry inhibition, cell reporter; calls by dose curve; tested in HEK293 cells
HCV inhibitor: blocks hepatitis C virus | actives 3.4% (n = 340,000) | Potency, µM (top dose mostly 41.8 µM), for the others: at the top dose activity change, negative = inhibition, actives largely listed as inhibitors | Huh7.5.1 HCVcc-Cre infection, luciferase reporter, 44 h; active = well fitted inhibition curve with a large enough effect; inconclusive = small, poorly fitted or top-dose-only effect, or another doubt; inactive = no such curve, though single readings can be large or run the other way
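Infectious HCV cell culture screen: compound-treated cells (1,000/well, pre-plated 4 h) are infected with HCVcc-Cre at roughly 0.5 moi and grown 44 h. Infection is quantified by luciferase signal after 15 min substrate incubation at room temperature.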
VACV mCherry inh: vaccinia inhibition (mCherry reporter). Vaccinia virus mCherry reporter infection, fluorescence. Potency, µM (highest dose often 36.5 µM), inactives show at the highest dose activity change, negative = inhibition, actives largely listed as inhibitors. actives 0.63% (n = 310,000); calls by dose curve; tested in A549 cells; also: nearly all actives have a fitted effect of over 35% in size
VACV Venus inh: vaccinia inhibition (Venus reporter); Vaccinia virus Venus reporter expression, fluorescence; Potency, µM (top dose mostly 36.5 µM), for inactives: top-dose activity change, negative = inhibition, most hits filed as inhibitors; actives 0.46% (n = 330,000); AID 720580; calls by dose curve; tested in A549 cells; also: nearly all actives have a fitted effect of over 30% in size
An asterisk follows results filed as active; [ ] = remark or other dose. % is scaled to controls: 0 for no effect and ±100 for the full control effect; potency is read from the fitted curve at half-maximal effect.

CCN(CC)c1ccc(C=C(c2nnnn2-c2ccccc2)c2nnnn2-c2ccccc2)cc1 was read as Lassa entry inh 2.5µM*, Marburg entry inh inconclusive, HCV inhibitor inconclusive, VACV mCherry inh -19% and VACV Venus inh -12%.
For Cc1ccc(Cn2c(=N)c(C(=O)NCC3CCCO3)cc3c(=O)n4ccccc4nc32)cc1 (configuration not stated) the results were Lassa entry inh inconclusive, Marburg entry inh inconclusive, HCV inhibitor inconclusive, VACV mCherry inh -12% and VACV Venus inh -14%.
`Cc1ccc(Sc2ccc(N3CCCC(C(=O)Nc4ccc(F)cc4F)C3)nn2)cc1` (configuration not stated) gave Lassa entry inh 0.89µM*, Marburg entry inh inconclusive, VACV mCherry inh -6% and VACV Venus inh 6%.
CCN(C(=O)C1CCN(c2nc(-c3ccc(OC)cc3)no2)CC1)c1ccc(OC)cc1 was read as HCV inhibitor 8.9µM*, VACV mCherry inh -14% and VACV Venus inh inconclusive.
CN(C)CCCN(C(=O)c1ccc(S(=O)(=O)N(C)C)cc1)c1nc2ccc(F)cc2s1 was read as HCV inhibitor -11%.
Screening CCCS(=O)(=O)NCc1c(C)ncc2c1CCN(C(=O)c1cccc(-c3ccccc3F)c1)C2 returned VACV mCherry inh -3% and VACV Venus inh 17%.
For O=C(c1ccccc1Cc1ccccc1)N1CCN(S(=O)(=O)c2ccccc2Br)CC1 the results were Lassa entry inh -16%[46.1 µM], Marburg entry inh 13µM*, HCV inhibitor inconclusive, VACV mCherry inh inconclusive and VACV Venus inh -25%.
CC(=O)N1CCC[C@H]1C(=O)NCC1Cc2cc(-c3cnccn3)cc(Cl)c2O1 (some centres not stated) was read as VACV mCherry inh -10% and VACV Venus inh 2%.
For Cc1ccc(S(=O)(=O)N[C@@H](Cc2ccccc2)C(=O)CCl)cc1 the results were Lassa entry inh 4.6µM*, Marburg entry inh 10µM*, HCV inhibitor -15%, VACV mCherry inh -14% and VACV Venus inh inconclusive.
Screening CCOc1ccc(Nc2nc3cc(Cl)c(Cl)cc3nc2-n2nc(C)cc2C)cc1 returned Lassa entry inh 5%[46.1 µM], Marburg entry inh -3%[46.1 µM], VACV mCherry inh -7% and VACV Venus inh -6%.
For Cc1ccc(C(=O)c2cnc3cc4c(cc3c2S(=O)(=O)c2ccccc2)OCCO4)cc1 the results were Lassa entry inh -2%, Marburg entry inh 7.1µM*, HCV inhibitor -7%, VACV mCherry inh inconclusive and VACV Venus inh inconclusive.
`O=C(/C=C/c1ccc(Cl)cc1Cl)Nc1cccc(S(=O)(=O)NC2=NCCC2)c1` gave Lassa entry inh 15µM*, Marburg entry inh 13µM* and HCV inhibitor inconclusive.
`C[C@@H]1CN(C2CCN(C(=O)c3ccccc3Cl)CC2)C[C@H](C)O1` gave Marburg entry inh -19%[46.1 µM].
O=C(c1cc(COc2ccc3ncccc3c2)on1)N1CCCC(O)C1 (configuration not stated) was read as Lassa entry inh -5%[46.1 µM], Marburg entry inh -18%[46.1 µM], HCV inhibitor inconclusive, VACV mCherry inh -10% and VACV Venus inh -28%.
For N=c1ccn(Cc2ccc(F)cc2)cc1 the results were HCV inhibitor 4µM*.
Screening C=C(C#Cc1ccc(OC)cc1)CCN1C=C(C(=O)OCC)C(c2ccccc2)NC1=O (configuration not stated) returned Lassa entry inh inconclusive and Marburg entry inh 6%[14.2 µM].
Cc1ccc(OCCCN2CCCC2)c(C)c1 was read as Lassa entry inh 8%, Marburg entry inh -11%, HCV inhibitor -21% and VACV Venus inh -12%.
For CC(=O)c1c(C)[nH]c(C(=O)OCc2ccccc2F)c1C the results were Lassa entry inh inconclusive, Marburg entry inh inconclusive, HCV inhibitor 18µM*, VACV mCherry inh -15% and VACV Venus inh -9%.
Screening COc1ccnc(N2CCN(c3ccc(Cl)cc3)CC2)c1C#N returned Lassa entry inh -27%, Marburg entry inh -2%, HCV inhibitor 32µM*, VACV mCherry inh -15% and VACV Venus inh -9%.
For CCn1c(=O)c(C(=O)CN(C)Cc2cccc(OC)c2OC)c(N)n(Cc2ccccc2)c1=O the results were Lassa entry inh 2%, Marburg entry inh inconclusive, HCV inhibitor 10%, VACV mCherry inh -17% and VACV Venus inh -10%.
`CCCCn1c(N)c(S(=O)(=O)c2ccc(C)cc2)c2nc3ccccc3nc21` gave Lassa entry inh inconclusive, Marburg entry inh 10µM*, HCV inhibitor inconclusive, VACV mCherry inh -15% and VACV Venus inh -29%.
COCC(=O)Oc1c(Sc2ccc(C)cc2)c(C)nn1C(C)(C)C was read as Lassa entry inh inconclusive, Marburg entry inh -15%[46.1 µM], VACV mCherry inh -19% and VACV Venus inh -15%.
Screening CC(C)c1c(C(=O)NCc2ccncc2)cnn1-c1nccc(-c2cccs2)n1 returned VACV mCherry inh -8% and VACV Venus inh -6%.
CCOC(=O)c1oc2nc(CC(C)C)c3c(c2c1N)CCCC3 was read as Lassa entry inh inconclusive, Marburg entry inh inconclusive, HCV inhibitor 2.8µM*, VACV mCherry inh inconclusive and VACV Venus inh -25%.
`O=C(COc1cccc(Cl)c1)NCC(c1cccs1)N1CCOCC1` (configuration not stated) gave HCV inhibitor 5%.
Screening C=CCn1cc(C(=O)NCc2ccc3c(c2)OCO3)c(=O)c2cc(S(=O)(=O)N(CC)CC)ccc21 returned Lassa entry inh 0.71µM*, Marburg entry inh inconclusive, HCV inhibitor inconclusive, VACV mCherry inh -24% and VACV Venus inh -22%.
Screening Cc1ccc(CC(=O)Nc2nc3c(s2)CCCC3)cc1 returned Lassa entry inh inconclusive, Marburg entry inh inconclusive, HCV inhibitor -25%, VACV mCherry inh 8.9µM* and VACV Venus inh -6%.
CCCc1nc2c(C)ccc(C)c2c(N)c1CC was read as Lassa entry inh -24%, Marburg entry inh 9.2µM* and HCV inhibitor inconclusive.
CCOC(=O)CSc1nc2ccccc2c(=O)n1Cc1ccco1 was read as Lassa entry inh -15%, Marburg entry inh -2%, HCV inhibitor 13µM*, VACV mCherry inh -5% and VACV Venus inh -15%.
CCOC(=O)CSc1nc2ccc(N3CCOCC3)cc2c(=O)n1Cc1ccc2c(c1)OCO2 was read as HCV inhibitor 4µM*.
`CSC[C@H]1CN(c2ccc(Br)cc2)C(=O)[C@H]1CC(=O)Nc1ccccc1` gave Lassa entry inh -31%[46.1 µM].
